According to PubChem BioAssay AID1159580 (chemical genetic matrix, 2015):
In all, about 5,500 compounds went through this assay and about 2,000 (36%) were called active. About 18% were inconclusive and are not listed. No stated cut-off is given here; in the data, active means normalized growth mostly below about 0.91 (no sharp cut-off); inconclusive means no clear call, values can overlap the other calls; inactive means mostly above about 0.92. This is one part of the list.

Experiment: chemical genetic growth profiling, strain panel (AID 1159580);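 further: tested at 20 µM; growth read once vehicle control cultures reached saturation at 30 °C; 1 = growth at the plate median or of vehicle wells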
Details: S. cerevisiae deletion strains, growth OD

Measured: normalized growth

C[C@H](N)CN1CCc2ccc(Br)cc21
inactive: locus YAL040C, strain CLN3, stronger effect = lower value 0.979 | locus YCL061C, strain MRC1 (second series), stronger effect = lower value 0.992 | locus YDR150W, strain NUM1, stronger effect = lower value 1 | locus YDR363W, strain ESC2, stronger effect = lower value 1.01 | locus YER002W, strain NOP16, stronger effect = lower value 0.992 | locus YGR078C, strain PAC10, stronger effect = lower value 1.02 | locus YJR075W, strain HOC1, stronger effect = lower value 1 | locus YMR307W, strain GAS1, stronger effect = lower value 1 | locus YNL153C, strain GIM3, stronger effect = lower value 0.997 | locus YNL175C, strain NOP13, stronger effect = lower value 1.01 | locus YNL197C, strain WHI3, stronger effect = lower value 1.02 | locus YNL224C, strain SQS1, stronger effect = lower value 1.01 | locus YOR083W, strain WHI5 (second series), stronger effect = lower value 1 | locus YPL055C, strain LGE1, stronger effect = lower value 0.968
